The test system of experiment [1] is Zika virus NS2B-NS3 protease (unlinked complex). In words: Primary screen GU Rhodamine qHTS for Zika virus inhibitors: Unlinked NS2B-NS3 protease assay (AID 1347159). Also: nearly all actives have a fitted effect of over 60% in size. The gist of the method:
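Unlinked NS2B/NS3, 25 nM; Rhod110 peptide, 1.5 microM; compounds, up to 114 microM. Reaction run 15 min at RT in 10 mM Tris-HCl pH 8.0, 0.01% Tween 20; kinetic fluorescence change fitted with a 4-parameter Hill model.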
A general note: Quantitative high-throughput screening tests each substance at several concentrations.

Experiment [2] deals with Zika virus NS2B-NS3 protease (linked construct). The experiment can be described thus: Primary screen NINDS Rhodamine qHTS for Zika virus inhibitors (AID 1347160). Also: nearly all actives have a fitted effect of over 55% in size. The method in brief:
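Single-chain NS2B-NS3 protease, 25 nM, pH 8.0; compounds preincubated 15 min. Activity: Rhodamine110 release from 1.5 microM substrate over 15 min, room temperature, data fitted to 4-parameter Hill.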

Inconclusive results are not listed. Where a call stands in place of a potency, no number is given. A number with no mark means an inactive call. Activity calls are given as the source filed them. Calls follow the shape of the dose curve; as a rule, active = well fitted inhibition curve with a large enough effect; inconclusive = small, poorly fitted or top-dose-only effect; inactive = no such curve, though single readings can be large or run the other way.

In the case of `CC1(C)CC[C@]2(CO[C@@H]3O[C@H](CO)[C@@H](O)[C@H](O)[C@H]3O)[C@@H](O)C[C@]3(C)C(=CCC4[C@@]5(C)CC[C@H](O[C@@H]6O[C@H](CO[C@@H]7O[C@H](CO[C@@H]8OC[C@@H](O)[C@H](O)[C@H]8O)[C@@H](O)[C@H](O)[C@H]7O)[C@@H](O)[C@H](O)[C@H]6O)C(C)(C)C5CC[C@]43C)[C@@H]2C1` (some centres undefined), the Potency result in experiment [1] and in experiment [2] was “inactive” in each case.
Regarding `CC(O)/C=C/C1(O)C2(C)COC1(C)CC(O)C2` (centres undefined), the Potency entry in experiment [1] and in experiment [2] was “inactive” each time.
As for `C=C(C)[C@@H]1CC[C@]2(C)CC[C@]3(C)[C@H](CC[C@@H]4[C@@]5(C)CC[C@@H](O)C(C)(C)[C@@H]5CC[C@]43C)[C@@H]12`, the Potency result in experiment [1] and in experiment [2] was “inactive” throughout.
Turning to `CCNC(=O)Nc1ccc(-c2nc3c(c(N4CCOC[C@@H]4C)n2)CCN(c2ncccn2)C3)cc1`, the Potency entry in experiment [1] and in experiment [2] was “inactive” each time.
In the case of `COc1cccc(C(=O)N2CCN(C(=O)COc3cccc(C)c3)CC2)c1OC`, the Potency entry in experiment [1] and in experiment [2] was “inactive” each time.
As to `CC(C)CC(=O)O[C@@H]1OC=C(CO[C@@H]2O[C@H](CO)[C@@H](O)[C@H](O)[C@H]2O)[C@H]2[C@@H]3O[C@H]3[C@@](O)(CO)[C@@H]12`, the Potency result in experiment [1] and in experiment [2] was “inactive” in each case.
As to `C=C1CC2C(C)(CCC(=O)O)C(C(C)(C)O)CCC2(C)C2C(=O)OC(C)(C(=O)OC)C(=O)C12C` (centres undefined), the Potency entry in experiment [1] and in experiment [2] was “inactive” each time.
As for `CCCNc1ccc2ncc(-c3ccc4[nH]ncc4c3)n2n1`, the Potency entry in experiment [1] and in experiment [2] was “inactive” in each case.
Turning to `C=C1C[C@]23C[C@H]1CC[C@H]2[C@@]1(C)CCC[C@@]2(C)C(=O)O[C@@H]([C@@H]3O)[C@@H]12`, the Potency entry in experiment [1] and in experiment [2] was “inactive” throughout.
As to `C=C(F)c1sc(CNCCCNc2cc(=O)c3ccccc3[nH]2)c(C)c1Br`, the Potency entry in experiment [1] and in experiment [2] was “inactive” throughout.
Consider `CC(Oc1cc(-n2cnc3ccc(CN4CCN(C)CC4)cc32)sc1C(N)=O)c1ccccc1C(F)(F)F` (centres undefined), for which the Potency result in experiment [1] and in experiment [2] was “inactive” in each case.
With `C=C1C[C@]23C[C@H]1[C@@H](O)C[C@H]2[C@@]12C=C[C@H](O)[C@@](C)(C(=O)O1)[C@H]2[C@@H]3C(=O)O`, the Potency entry in experiment [1] and in experiment [2] was “inactive” in each case.
Regarding `CCOC(=O)CCN(C(=O)c1ccc2c(c1)nc(CNc1ccc(C(=N)N)cc1)n2C)c1ccccn1`, the Potency entry in experiment [1] and in experiment [2] was “inactive” throughout.
As to `O=C(NCc1ccc(F)cc1)C(=O)c1c[nH]c2ccccc12`, the Potency result in experiment [1] and in experiment [2] was “inactive” in each case.
With `CN(C)C1CCN(C(=O)c2ccc(NC(=O)Nc3ccc(-c4nc(N5CCOCC5)nc(N5CCOCC5)n4)cc3)cc2)CC1`, the Potency result in experiment [1] and in experiment [2] was “inactive” each time.
For the compound `C=C1C(OC2OCC(O)C(O)C2O)CC2C(C)(C)C(O)CCC2(C)C1CC/C(C)=C\CO` (centres undefined), the Potency entry in experiment [1] and in experiment [2] was “inactive” throughout.
For `COc1ccc(-c2nc(-c3ccc(-c4cccc(Cl)c4)o3)[nH]c2-c2ccc(OC)cc2)cc1`, the Potency entry in experiment [1] and in experiment [2] was “inactive” each time.
Turning to `CC1COC(Nc2ccc3ncnc(Nc4ccc(OCc5nccs5)c(Cl)c4)c3c2)=N1` (centres undefined), the Potency entry in experiment [1] and in experiment [2] was “inactive” throughout.
As to `CCCCNc1ncc2c(-c3ccc(F)cc3)nn(CC3CCC(N)CC3)c2n1` (centres undefined), the Potency entry in experiment [1] and in experiment [2] was “inactive” each time.
As to `C#CC[C@H](c1nc2cc(Cl)ccc2c(=O)n1Nc1ccccc1)N(CCCN)C(=O)c1cccc(Cl)c1F`, the Potency result in experiment [1] and in experiment [2] was “inactive” in each case.
For the compound `CC1C(=O)CC2C3CCC(C(=O)O)C12CC3(C)CO` (centres undefined), the Potency entry in experiment [1] and in experiment [2] was “inactive” in each case.
For `Cc1cc(OCc2nnc(SC3CCCC3)n2-c2cccnc2)ccc1-c1ccc(S(C)(=O)=O)cc1`, the Potency result in experiment [1] and in experiment [2] was “inactive” throughout.
In the case of `COC(=O)c1ccc(OC(CO)C(O)c2ccc(O)c(OC)c2)c(OC)c1` (centres undefined), the Potency result in experiment [1] and in experiment [2] was “inactive” each time.
`CCS(=O)(=O)N1CCN(c2ccc(Nc3ncc(C(N)=O)c(NC4CC4)n3)cc2)CC1`: the Potency entry in experiment [1] and in experiment [2] was “inactive” in each case.
As for `C[C@@H]1CC[C@]2(C(=O)OC3OC(CO)C(O)C(O)C3O)CC[C@]3(C)C(=CCC4[C@@]5(C)CC[C@H](O)[C@](C)(C(=O)O)C5CC[C@]43C)C2[C@]1(C)O` (some centres undefined), the Potency entry in experiment [1] and in experiment [2] was “inactive” each time.
For the compound `CCn1cc(NC(=S)Nc2cc(Cl)ccc2OC)c(C(N)=O)n1`, the Potency result in experiment [1] and in experiment [2] was “inactive” each time.
Regarding `CO/N=C(/C(=O)N[C@@H]1C(=O)N2C(C(=O)O)=C(Cn3ccc(=N)n3CCO)CS[C@H]12)c1csc(N)n1`, the Potency result in experiment [1] and in experiment [2] was “inactive” in each case.
